Cruzain inh noDet: qHTS Assay for Promiscuous and Specific Inhibitors of Cruzain (without detergent); hit rate 2.3% among 200,000; AID 1476, 2009; Potency, µM, actives largely listed as inhibitors; Cruzipain (Trypanosoma cruzi), P25779; purified cruzain, Z-FR-AMC fluorescence, no detergent; further: nearly all actives have a fitted effect of over 40% in size
Target sequence (P25779 123-467 limits assumed): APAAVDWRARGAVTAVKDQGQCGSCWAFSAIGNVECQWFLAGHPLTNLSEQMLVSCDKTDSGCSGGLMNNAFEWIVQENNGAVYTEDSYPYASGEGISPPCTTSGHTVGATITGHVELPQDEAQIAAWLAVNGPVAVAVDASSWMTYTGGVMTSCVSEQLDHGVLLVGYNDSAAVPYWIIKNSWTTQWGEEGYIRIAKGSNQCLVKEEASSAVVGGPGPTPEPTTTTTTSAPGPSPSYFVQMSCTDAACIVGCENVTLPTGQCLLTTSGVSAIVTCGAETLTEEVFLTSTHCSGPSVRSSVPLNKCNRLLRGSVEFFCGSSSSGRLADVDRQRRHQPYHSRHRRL
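Detergent-free condition (0.00005% Triton X-100) in acetate buffer pH 5.5 with DTT. 1.5 nM enzyme and compound were pre-mixed 15 min, then 2 uM Z-FR-AMC substrate added; reaction progress from fluorescence change between first and third reads (60 s).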
Cruzain inh Det: qHTS Assay for Promiscuous and Specific Inhibitors of Cruzain (with detergent); Potency, µM, hits mostly inhibitors; purified cruzain, Z-FR-AMC fluorescence, 0.01% Triton; hit rate 0.43% among 200,000; AID 1478, 2009; further: nearly all actives have a fitted effect of over 40% in size
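Steps: dispense cruzain (1.5 nM final) in acetate buffer pH 5.5 with DTT and 0.01% Triton X-100; pin-transfer compounds; incubate 15 min RT; add Z-FR-AMC (2 uM final); read fluorescence every 30 s, using the 60 s intensity change.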
Hits are given with their value. Hits are enriched below; roughly 2.6% of the tested compounds scored in any of these assays. The call rests on the fitted dose curve; in most records, active means well fitted curve in the direction sought with a large enough effect; inconclusive means small, poorly fitted or top-dose-only effect, or another doubt; inactive means no such curve, though single readings can be large; an effect the other way counts as inactive or inconclusive.

Screening CC(C)c1ccc(OCC(=O)NC(=S)Nc2ccc3c4c(cccc24)CC3)cc1 returned Cruzain inh noDet 25µM and Cruzain inh Det inactive.
Screening Cc1nn(-c2ccccc2)c2sc(C(=O)Nc3cccc(Br)c3)cc12 returned Cruzain inh noDet 20µM and Cruzain inh Det inactive.
Screening Cc1ccc(-c2csc(NC(=S)NC(=O)/C=C/c3ccco3)n2)cc1 returned Cruzain inh noDet inconclusive and Cruzain inh Det inactive.
`CC1=C(c2ccc(Cl)cc2)S(=O)(=O)N=C1N1CCN(c2cccc(C(F)(F)F)c2)CC1` gave Cruzain inh noDet inactive and Cruzain inh Det inactive.
For O=C(Nc1ncc(Cc2ccccc2Cl)s1)c1ccc([N+](=O)[O-])cc1 the results were Cruzain inh noDet inconclusive and Cruzain inh Det inactive.
For CCOc1cccc(C2c3c(oc4cc(C)c(C)cc4c3=O)C(=O)N2c2nc(C)c(C)s2)c1 (stereo not drawn) the results were Cruzain inh noDet inactive and Cruzain inh Det inactive.
Screening Cc1ccc(F)cc1NC(=O)Cn1c(C)cc(C)c(C#N)c1=O returned Cruzain inh noDet inactive and Cruzain inh Det inactive.
`Cc1ccccc1-c1nc(SCC(=O)NCc2ccc(F)cc2)c2c(=O)n(C)c(=O)n(C)c2n1` gave Cruzain inh noDet inactive and Cruzain inh Det inactive.
For C(=N\Nc1nc(-c2ccccc2)cs1)/c1cccs1 the results were Cruzain inh noDet 25.1µM and Cruzain inh Det inactive.
`C=CCn1c(SCC(=O)Nc2nccs2)nnc1-c1cc2cccc(OC)c2o1` gave Cruzain inh noDet 25µM and Cruzain inh Det inactive.
Screening N#CC(=C(/N)Sc1ccccc1N)/C(C#N)=C(/N)Sc1ccccc1N returned Cruzain inh noDet inconclusive and Cruzain inh Det inactive.
Screening CCc1ccc(NC(=O)CCc2nnc3n(C)c(=O)c4sccc4n23)cc1 returned Cruzain inh noDet inactive and Cruzain inh Det inactive.
`Cc1cc(N/N=C/c2c(O)ccc3ccccc23)nc(-c2ccccc2O)n1` gave Cruzain inh noDet 15.8µM and Cruzain inh Det inactive.
COc1cc2c(cc1NC(=O)COc1ccccc1OC)oc1ccccc12 was read as Cruzain inh noDet inactive and Cruzain inh Det inactive.
`CCOC(=O)c1c(NC(=O)C2CCN(S(=O)(=O)c3cccs3)CC2)sc(C)c1C` gave Cruzain inh noDet inactive and Cruzain inh Det inactive.
Screening COc1cc2c(cc1NC(=O)CSc1nnnn1-c1ccccc1)oc1ccccc12 returned Cruzain inh noDet 31.6µM and Cruzain inh Det inactive.
Screening Clc1ccc2nc(-c3ccccc3)[nH]c2c1 returned Cruzain inh noDet inactive and Cruzain inh Det inactive.
For CCS(=O)(=O)N1Cc2ccccc2CC1C(=O)Nc1ccc(C)cc1 (stereo not drawn) the results were Cruzain inh noDet inconclusive and Cruzain inh Det inactive.
Screening Cc1ccc(-c2noc(-c3nnn(CC(=O)Nc4cc(Cl)ccc4C)c3N)n2)cc1 returned Cruzain inh noDet inactive and Cruzain inh Det inactive.
Screening Nc1ccc(-c2nc3ccc([N+](=O)[O-])cc3[nH]2)cc1 returned Cruzain inh noDet inactive and Cruzain inh Det inactive.
`Cc1ccccc1-c1cc(C(=O)Nc2nc3c(s2)CCCC3)c2ccccc2n1` gave Cruzain inh noDet inconclusive and Cruzain inh Det inactive.
`Cc1ccc(NS(=O)(=O)c2cc([N+](=O)[O-])ccc2NNC(=S)Nc2cc(C)ccc2C)c(C)c1` gave Cruzain inh noDet inconclusive and Cruzain inh Det inactive.
CCc1cccc(C)c1NC(=O)CCS(=O)(=O)c1ccc2c(c1)oc(=O)n2C was read as Cruzain inh noDet inactive and Cruzain inh Det inactive.
Screening Cc1ccc2oc(=O)c3cc(C(=O)Nc4ccc(F)cc4F)sc3c2c1 returned Cruzain inh noDet inactive and Cruzain inh Det inactive.
For Cc1nc(NC(=O)c2c(-c3ccccc3)c(-c3ccccc3)nn(C)c2=O)sc1C the results were Cruzain inh noDet inconclusive and Cruzain inh Det inactive.
`COC(=O)c1c(NC(=S)Nc2cc(OC)c(Cl)cc2OC)sc2c1CCCCC2` gave Cruzain inh noDet 15.8µM and Cruzain inh Det inactive.
`Cc1ccc(-c2nonc2NC(=O)c2ccc(F)cc2)cc1C` gave Cruzain inh noDet inactive and Cruzain inh Det inactive.
`c1ccc2[nH]c(CSc3ncnc4c3oc3ccccc34)nc2c1` gave Cruzain inh noDet 15.8µM and Cruzain inh Det inconclusive.
For CCc1ccc(N2C(=O)C(Cl)=C(N3CCOCC3)C2=O)cc1 the results were Cruzain inh noDet inactive and Cruzain inh Det inactive.
CCOC(=O)c1oc2ccccc2c1NC(=O)COc1cccc(OC)c1 was read as Cruzain inh noDet inactive and Cruzain inh Det inactive.
Screening COc1ccc(NC(=O)c2oc3ccc(S(=O)(=O)N4CCC5(CC4)OCCO5)cc3c2C)cc1Cl returned Cruzain inh noDet inactive and Cruzain inh Det inactive.
Screening CCOC(=O)c1c(NC(=O)C2=C(C)NC(=S)NC2c2ccc(F)cc2)sc(C)c1C (stereo not drawn) returned Cruzain inh noDet 16µM and Cruzain inh Det inactive.
For O=c1oc2c(CN3CCOCC3)c(O)ccc2c2ccccc12 the results were Cruzain inh noDet inactive and Cruzain inh Det inactive.
For COc1ccc2[nH]c(=O)c(CN(Cc3cccs3)S(=O)(=O)c3cccc4nsnc34)cc2c1 the results were Cruzain inh noDet 32µM and Cruzain inh Det inactive.
O=C(CNC(=O)c1cccs1)OCC(=O)c1ccc2ccccc2c1 was read as Cruzain inh noDet inactive and Cruzain inh Det inconclusive.
Screening CSC[C@@H]1NC(=S)N(c2ccc(C)cc2)C1=O returned Cruzain inh noDet 13µM and Cruzain inh Det inactive.
`CCCN(CCC)S(=O)(=O)c1ccc(C(=O)Nc2cc3oc4ccccc4c3cc2OC)cc1` gave Cruzain inh noDet 15.8µM and Cruzain inh Det inactive.
`Cc1nc(-c2ccc(F)cc2)sc1CCNC(=O)c1cccs1` gave Cruzain inh noDet inactive and Cruzain inh Det inactive.
For CCOC(=O)c1c(NC(=O)C2=C(C)NC(=S)NC2c2ccc(C)cc2)sc(C)c1C (stereo not drawn) the results were Cruzain inh noDet 20µM and Cruzain inh Det inactive.
Screening COC(=O)c1c(-n2c(C)cc(C=O)c2C)sc2c1CCCC2 returned Cruzain inh noDet 7.9µM and Cruzain inh Det inactive.
For C=CCN(c1ccccc1OC)S(=O)(=O)c1cccc(C(=O)OCC(=O)c2c[nH]c3ccccc23)c1 the results were Cruzain inh noDet inactive and Cruzain inh Det inactive.
For CCc1ccc(NC(=O)CSc2nc3n[nH]c(C)c3c(=N)n2-c2ccccc2C)cc1 the results were Cruzain inh noDet inactive and Cruzain inh Det inactive.
CN(C)S(=O)(=O)c1ccc(N2CCCC2)c(C(=O)Nc2nc3c(ccc4ccccc43)s2)c1 was read as Cruzain inh noDet 7.9µM and Cruzain inh Det inactive.
O=C(CSc1nnc(-c2ccc(F)cc2)c2ccccc12)Nc1cccc(Cl)c1 was read as Cruzain inh noDet 16µM and Cruzain inh Det inactive.
Screening CCOC(=O)c1cnc2cc(-c3ccc(Cl)cc3)nn2c1N returned Cruzain inh noDet 10µM and Cruzain inh Det inactive.
`O=C(Nc1cnn(C23CC4CC(CC(C4)C2)C3)c1)c1cc(-c2ccccc2)on1` gave Cruzain inh noDet inconclusive and Cruzain inh Det inactive.
